From PubChem BioAssay
Shown is part of a subset that was picked to be rich in hits.
HT1080 IDH1KD tx: kills HT-1080 cells with IDH1 knockdown; 2% of 360,000 active; HT-1080 IDH1 knockdown viability, ATP luminescence, 48 h; Potency, µM (titrated, usually from 46.1 µM), for the others: top-dose activity, negative = toxicity, usual class: cytotoxic;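 further: potency means the concentration at half of the fitted maximal effect; 0% = DMSO wells and -100% = cell-free medium wells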
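Viability of IDH1-knockdown HT-1080 fibrosarcoma cells was assessed by CellTiter-Glo after 48 h at 37 °C with titrated compound; concentration-effect curves were classified by fit quality and response size.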
ALOX12 inh: ALOX12 (human) lipoxygenase inhibition; P18054; purified 12hLO, xylenol orange hydroperoxide absorbance; Potency, µM (highest dose often 108 µM), for inactives: at the highest dose activity change, negative = inhibition, most hits filed as inhibitors; 1.1% of 580,000 active; AID 1671190; further: potency means the concentration at half of the fitted maximal effect
Target sequence (P18054 whole entry, looked up): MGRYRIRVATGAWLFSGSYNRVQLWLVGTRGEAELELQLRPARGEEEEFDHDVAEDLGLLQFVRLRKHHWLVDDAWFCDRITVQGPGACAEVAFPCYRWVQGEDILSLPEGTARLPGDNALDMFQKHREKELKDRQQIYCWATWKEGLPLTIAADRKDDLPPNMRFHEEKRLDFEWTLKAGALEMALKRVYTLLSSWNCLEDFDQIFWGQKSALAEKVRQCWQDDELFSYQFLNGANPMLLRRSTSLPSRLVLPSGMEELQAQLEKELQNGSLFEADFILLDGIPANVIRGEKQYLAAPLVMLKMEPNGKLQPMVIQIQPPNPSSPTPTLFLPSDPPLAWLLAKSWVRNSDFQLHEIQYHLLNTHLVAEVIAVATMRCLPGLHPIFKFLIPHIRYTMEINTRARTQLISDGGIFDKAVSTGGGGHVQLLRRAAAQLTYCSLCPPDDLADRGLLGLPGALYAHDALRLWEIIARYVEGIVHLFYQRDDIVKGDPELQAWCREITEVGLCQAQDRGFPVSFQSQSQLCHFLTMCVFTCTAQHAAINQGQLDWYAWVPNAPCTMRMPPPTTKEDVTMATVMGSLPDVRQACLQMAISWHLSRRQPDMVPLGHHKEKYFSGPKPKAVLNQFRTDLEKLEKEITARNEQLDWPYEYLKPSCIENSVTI
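Purified human 12hLO at 150 nM in 25 mM Hepes, 0.01% Triton X-100, pH 7.0, preincubated 15 min at room temperature with compound. Reaction started with 40 uM arachidonic acid, 30 min at room temperature. Hydroperoxide measured by Fe-xylenol orange, 573/405 nm absorbance ratio.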
IL-1B inflam inh: inflammasome signaling inhibition, IL-1 beta readout; THP-1 LPS/ATP IL-1B secretion, AlphaLISA, 16 h; hits give low values; activity change, % at 57.5 µM; 4.7% of 360,000 active; AID 743279; in the data active means activity change below about -50%; inconclusive means mostly about -30% to -49%
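THP-1 cells pretreated 1 hr with compounds (up to 57.5 uM final), then stimulated with LPS (250 ng/mL final) plus ATP (1.25 mM final); secreted IL-1B measured by AlphaLISA after 16 hr, decreased signal indicating inhibition.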
HT1080NT lethal: kills 2HG-producing HT-1080-NT fibrosarcoma cells; HT-1080-NT fibrosarcoma viability, CellTiter-Glo ATP luminescence, 48 h; Potency, µM (series often up to 46.1 µM), without a hit: at the highest dose activity, negative = less viability, hits mostly cytotoxic; 1.6% of 360,000 active;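 further: NT is the 2HG producing partner of a matched IDH1 knockdown line; potency means the concentration at half of the fitted maximal effect; 0% = DMSO-treated cells and -100% = media-only wells without cells; nearly all actives have a fitted effect of over 55% in size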
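Compounds were tested in concentration-response format on HT-1080-NT cells for 48 hours at 37 degrees C. Cell viability came from CellTiter-Glo luminescence; curves were classified by r2, response magnitude and activity.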
DT40 TDP1 no CPT: qHTS for Inhibitors of human tyrosyl-DNA phosphodiesterase 1 (TDP1): qHTS in cells in absence of CPT | DT40 Tdp1-/- hTDP1 cells, no CPT, ATP luminescence, 48 h | Potency, µM (top dose mostly 46.2 µM), for the others: at the top dose activity change, negative = growth inhibition, actives largely listed as inhibitors | 15% of 420,000 active; further: potency means the concentration at half of the fitted maximal effect; nearly all actives have a fitted effect of over 55% in size
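A cellular qHTS used chicken DT40 cells lacking endogenous Tdp1 but carrying stably transfected human TDP1. Compounds were applied without camptothecin, and cell growth kinetics were judged by ATP-dependent luminescence after ≥48 hr.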
TDP1 cell CPT: growth inhibition of DT40 Tdp1-/-;hTDP1 cells with camptothecin (screen for TDP1 inhibitors). chicken DT40 Tdp1-/-;hTDP1 cells + 20 nM CPT, ATP luminescence, 48 h. Potency, µM (titrated, usually from 46.2 µM), without a hit: at the top dose activity change, negative = growth inhibition, usual class: inhibitors. 12% of 420,000 active. AID 686979; further: potency means the concentration at half of the fitted maximal effect; nearly all actives have a fitted effect of over 55% in size
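Cell growth measured by CellTiter-Glo luminescence after a minimum 48 h, 37 C compound exposure with 20 nM CPT in Tdp1-knockout DT40 cells stably expressing hTDP1, seeded 400/well; qHTS titration format.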
* marks the source's active call; other numbers are inactive results; u = inconclusive; x = no result shown; [ ] = remark or other dose. Unless noted, the call rests on the fitted dose curve; in most records, active means well fitted curve in the direction sought with a large enough effect; inconclusive means small, poorly fitted or top-dose-only effect, or another doubt; inactive means no such curve, though single readings can be large; an effect the other way counts as inactive or inconclusive. Unless noted, on the % scale 0 is the no-effect control and ±100 the full control effect.

SMILES	HT1080 IDH1KD tx	ALOX12 inh	IL-1B inflam inh	HT1080NT lethal	DT40 TDP1 no CPT	TDP1 cell CPT
COc1ccc(C(=O)O/N=C(\N)Cc2ccc(Cl)cc2)cc1OC	u	0.1%	-54.1*	14.6µM*	20.6µM*	16.4µM*
Cc1nc(-c2ccccc2)sc1-c1nc(-c2ccncc2)ncc1S(=O)(=O)c1ccccc1	5.9%	9.8%	-53.6*	14.9%	u	u
COc1cccc(CNC(=O)c2cccc(-n3c(C)nc4cccnc43)c2)c1OC	x	1.8%	x	x	u	u
COc1ccc(C(=O)Nc2nc3n(n2)C(c2ccc(Cl)cc2)C=C(c2ccccc2)N3)cc1OC (stereo not given)	x	-28.2%	x	x	14.6µM*	14.6µM*
CCCNC(=O)NC(=O)COC(=O)c1cccc(NS(=O)(=O)c2ccc(F)c(F)c2)c1	0.6%	u	27.6	5.1%	-27.9%	u
CC1=NN(C(=O)CSCc2ccccc2)C(O)(c2ccccc2)C1 (stereo not given)	-1.5%	-10.8%	8.6	14.6%	-0.8%	-24.8%
COc1ccc(-c2noc(CC3CCN(C(=O)c4cc(F)ccc4F)CC3)n2)cc1	x	21.5%	x	x	x	x
CSCCC(NC(=O)c1ccco1)C(=O)NCC1CCCCC1 (stereo not given)	1.5%	1.2%	1.9	-1.7%	7.3%	2.5%
COc1cc(/C=N/Nc2ccccn2)cc(OC)c1O	-21.1%	u	-99.8*	-10.9%	u	u
CC(NC(=O)CN(C)Cc1nc2ccccc2c(=O)[nH]1)c1ccccc1 (stereo not given)	8.0%	3.3%	20.6	5.7%	3.2%	-5.4%
CCOC(=O)c1c(C)c(C(=O)Nc2ccc3c(c2)OCO3)c(C)n1C	2.6%	13.8%	0.0	15.6%	-4.1%	0.6%
COc1cc(OC)cc(-c2nc3ccccc3c(=O)n2OC(=O)c2ccccc2C)c1	u	-10.6%	-61.2*	u	-25.6%	u
Cc1ccc(-c2nn(-c3ccccc3)cc2CO)cc1	-13.9%	230.2%	-22.9	-8.3%	3.8%	12.6%
COc1ccc(N2CCN(c3nc(-c4cccs4)nc4ccccc34)CC2)cc1	1.4%	-9.2%	8.6	12.5%	23.1µM*	u
CNC(=O)[C@@H]1CN(C(=O)c2ccsc2)C[C@H]1c1nc(C)no1	x	22.4%	x	x	x	x
Cc1cc(C)c(S(=O)(=O)Nc2cc(Cl)c3oc4c(c3c2)C(=O)CCC4)cc1C	x	-21.7%	x	x	-10.5%	-14.2%
CCOc1ccc(Cl)cc1-c1cc(C(=O)NC(C)C)[nH]n1	-6.4%	1.6%	18.6	5.2%	u	u
NC(=O)[C@H](Cc1cccs1)NC(=O)[C@@]1(O)C[C@@H](O)[C@H](O)[C@@H](NC(=O)CC2(CC(=O)O)CCCC2)C1	x	28.8%	x	x	x	x
Cc1[nH]c2ccccc2c1C(=O)COC(=O)C1CC(O)CN1S(=O)(=O)c1ccc(Cl)cc1 (stereo not given)	u	17.8%	-76.3*	-27.1%	u	u
O=S(=O)(Nc1ncnc2sc3c(c12)CCC3)c1ccc(Cl)s1	-25.2%	u	41.3	-1.2%	13µM*	u
C[C@H](NC(=O)c1[nH]cnc1C(=O)Nc1ccccc1F)c1ccccc1	-6.8%	15.6%	29.6	-14.1%	16.4µM*	u
CCCC12CN3CC(CCC)(CN(C1)C3c1ccccc1)C2=O (stereo not given)	x	u	x	x	u	4.11µM*
O=C1CSc2sc(=S)sc2SC1	x	5.01µM*	x	x	x	x
COc1cccc(C#CC2=CC(=O)C[C@H](c3ccc(F)cc3)C2)c1	u	-70.2%	-93.1*	u	8.2µM*	13µM*
COc1cc(OC)nc(Oc2ccccc2C(=O)Oc2ccc(C)cc2)n1	0.0%	8.7%[57.4 µM]	-12.3	14.8%	-9.9%	-12.4%
COc1ccc(-c2cc(C(=O)Nc3ccc(C(N)=O)cc3)c3ccccc3n2)cc1OC	u	u	0.0	u	5.8µM*	u
